Source: PubChem BioAssay
RXFP1 agonist = RXFP1 (human) receptor agonism. Q9HBX9. HEK293T-RXFP1 cAMP TR-FRET, 30 min; response scale: percent of porcine relaxin response, buffer zero. Potency, µM (series often up to 57.5 µM), hits mostly activators. 0.3% of 370,000 active; active = well fitted activation curve with a large enough effect; inconclusive = small, poorly fitted or top-dose-only effect; note: nearly all actives have a fitted effect of over 60% in size
Target sequence (Q9HBX9 whole entry, looked up): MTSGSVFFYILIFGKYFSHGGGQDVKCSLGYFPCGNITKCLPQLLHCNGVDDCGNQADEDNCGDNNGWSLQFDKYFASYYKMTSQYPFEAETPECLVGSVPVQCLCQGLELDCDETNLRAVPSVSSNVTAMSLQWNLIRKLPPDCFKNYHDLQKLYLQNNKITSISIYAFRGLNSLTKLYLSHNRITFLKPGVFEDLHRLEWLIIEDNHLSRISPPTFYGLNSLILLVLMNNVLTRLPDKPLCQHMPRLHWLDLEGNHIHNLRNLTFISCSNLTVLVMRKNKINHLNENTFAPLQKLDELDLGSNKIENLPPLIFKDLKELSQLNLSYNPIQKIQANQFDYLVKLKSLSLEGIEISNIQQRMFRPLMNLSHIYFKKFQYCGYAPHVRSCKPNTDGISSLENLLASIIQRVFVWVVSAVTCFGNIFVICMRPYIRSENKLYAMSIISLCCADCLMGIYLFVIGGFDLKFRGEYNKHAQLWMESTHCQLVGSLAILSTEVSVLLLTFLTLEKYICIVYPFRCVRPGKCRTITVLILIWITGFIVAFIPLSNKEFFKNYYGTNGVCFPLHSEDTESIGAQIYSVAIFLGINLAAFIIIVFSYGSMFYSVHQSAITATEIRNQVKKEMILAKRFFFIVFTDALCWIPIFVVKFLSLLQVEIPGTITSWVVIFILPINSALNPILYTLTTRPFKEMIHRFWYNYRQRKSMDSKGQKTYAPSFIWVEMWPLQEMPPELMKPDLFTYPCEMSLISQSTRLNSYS
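HEK293 cells stably expressing RXFP1, treated 30 min at 37C with compounds plus PDE4 inhibitor Ro 20174; cAMP measured by HTRF TR-FRET. Normalized to buffer and 29 nM porcine relaxin; EC50 by Hill fit.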
RXFP1 antagonist = blocks the human relaxin receptor RXFP1 | Q9HBX9 | HEK293-RXFP1, relaxin-stimulated cAMP HTRF, 30 min; active compounds read low | activity change, negative = inhibition, % at 57.5 µM | 0.59% of 350,000 active | AID 1259400;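 active = activity change of -60% or lower, but not beyond a set lower limit; inconclusive = change between -60% and -40%, or beyond the set limit; inactive = change above -40%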
gsp antag = gsp mutant antagonism; 0.4% of 340,000 active; Potency, µM (doses to about 76.9 µM), most hits filed as inhibitors; AID 624288; gsp-mutant cells, cAMP HTRF, 30 min; calls by dose curve; cell line not stated here;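 note: intracellular cAMP measured with PDE inhibitor Ro 20-1724 present during compound exposure; nearly all actives have a fitted effect of over 65% in size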
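Cells, 2000/well, grown 16–24 h in DMEM 10% FBS with 0.5 mg/ml G418, then compounds plus […] (300 uM addition stock), 30 min at 37C. cAMP read by HTRF (cAMP-d2 and anti-cAMP antibody-K in lysis buffer) after 30 min RT.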
gsp ag = activates gsp, the McCune-Albright syndrome mutation. 0.13% of 340,000 active. gsp mutant cells, cAMP HTRF, 30 min. AID 624287. Potency, µM (highest dose often 76.9 µM), hits mostly activators; active = well fitted activation curve with a large enough effect; inconclusive = small, poorly fitted or top-dose-only effect, or another doubt; inactive = no such curve, though single readings can be large or run the other way; cell line not stated here;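 note: phosphodiesterase inhibitor Ro 20-1724 added with compounds to block cAMP breakdown; nearly all actives have a fitted effect of over 60% in size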
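Cells in DMEM/10% FBS with G418 were pretreated with compounds in DMSO plus […] (300 uM stock) for 30 min at 37C. cAMP was measured by HTRF (cAMP-d2 plus anti-cAMP antibody-K) after 30 min at room temperature.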
Each line names hits and unclear results; the compound was inactive in the other large screens; ! = not active in a repeat. A selection: hits, their analogues and other compounds. The true share with any hit is near 0.9%.

COc1cc(C2C(C(C)=O)=C(O)C(=O)N2CCN2CCOCC2)ccc1O (centres undefined)	gsp ag inconclusive
Cc1cc(N2CCN(C)CC2)nc2ccc(NC(=O)Nc3cccc(Cl)c3)cc12	RXFP1 antagonist inconclusive (no result: gsp antag, gsp ag)
Cc1c(C(=O)N2CCCC2)sc(NC(=O)c2cccc(Cl)c2)c1C#N	gsp antag inconclusive
COc1ccc2c(c1)c(CC(=O)OC/C=C(\C)CC/C=C(\C)CCC=C(C)C)c(C)n2C(=O)c1ccc(Cl)cc1	none (no result: RXFP1 agonist, gsp antag, gsp ag)
CN(C)c1ccc(C(CNS(=O)(=O)c2ccccc2)N2CCc3ccccc32)cc1 (centres undefined)	none (no result: gsp antag, gsp ag)
COc1ccccc1/C=C1\SC(=S)N(NS(=O)(=O)c2ccc(C)cc2)C1=O	gsp antag inconclusive, gsp ag inconclusive
COCCc1ccc(OCC2CO2)cc1 (centres undefined)	none (no result: RXFP1 agonist, gsp antag, gsp ag)
O=C(O)CSCC(=O)N1CCN(c2ccnc3cc(Cl)ccc23)CC1	none
Cc1ccc(-c2nn(-c3ccccc3)cc2/C=C2\SC(=S)N(CC(=O)O)C2=O)cc1	gsp antag inconclusive
CCS(=O)(=O)c1oc(-c2ccc(F)cc2)nc1S(=O)(=O)c1ccccc1	RXFP1 antagonist -107.1 (no result: gsp antag, gsp ag)
Cc1c(C(=O)OCC2CCCO2)[nH]c2c1C(=O)CC(c1ccc(N(C)C)cc1)C2 (centres undefined)	gsp antag 40µM
COc1ccc(OC)c(NC(=O)CSc2nc(O)cc(=O)n2CC(C)C)c1	RXFP1 antagonist -79.8 (no result: RXFP1 agonist)
O=S(=O)(/N=S1\CC=CCN1S(=O)(=O)c1ccccc1)c1ccccc1 (centres undefined)	RXFP1 antagonist -109.7, gsp antag 50.1µM (no result: RXFP1 agonist)
CCOC(=O)C1CCN(C(=O)c2oc3ccc4c(c3c2C)C(O)CC2(CCCCC2)O4)CC1 (centres undefined)	RXFP1 antagonist -94
O=C(O)c1ccccc1NC(=O)c1cc2ccccc2oc1=O	gsp antag 32µM, gsp ag inconclusive
Brc1ccc(-c2ccc(/C=N/Nc3nc(N4CCOCC4)nc(N4CCOCC4)n3)o2)cc1	gsp antag 20µM
CCOC(=O)c1c(/N=C/N(C)C)sc(/C=N/Nc2ccccc2)c1-c1ccc(Cl)cc1	gsp ag 12.6µM
CCSc1nnc(-c2ccccc2SC)o1	RXFP1 agonist 22µM, gsp ag inconclusive
CCCN1C(=O)c2[nH]nc(-c3ccc(F)cc3)c2C1c1ccc(O)c(OCC)c1 (centres undefined)	none (no result: gsp antag, gsp ag)
COc1ccc(CC(=O)Nc2cccc(-c3nnc(-c4cccc(C)c4)o3)c2)cc1OC	gsp antag 32µM
CCCCn1cc(S(=O)(=O)c2ccc(OC)cc2)c(=O)c2cc(F)c(N3CCCC3)cc21	none (no result: gsp antag, gsp ag)
O=C(Nc1ccccc1)C1C(c2ccccc2)C1(Cl)Cl (centres undefined)	none
Cc1ccccc1OCC(O)CNC1CCC(NCC(O)COc2ccccc2C)CC1 (centres undefined)	RXFP1 antagonist -100.8
COc1ccc(CNC(=O)C2CCCN(S(=O)(=O)N(C)c3ccc(F)cc3)C2)cc1OC (centres undefined)	none (no result: gsp antag, gsp ag)
O=[N+]([O-])c1ccc2nc(-c3ccc(Cl)cc3)[nH]c2c1	gsp antag 35.5µM
Cc1cnc2cc(Cl)ccc2c1SCC(=O)O	gsp ag 10µM
CCCCOc1ccc(Br)cc1CSC(=N)N	RXFP1 antagonist -71
Cc1ccc(NC(=O)CN(C)S(=O)(=O)c2cnc[nH]2)cc1	none (no result: gsp antag, gsp ag)
O=C(Nc1ccc(Cc2ccncc2)cc1)C1CCC(N2C(=O)C3C4C=CC(C5CC45)C3C2=O)CC1 (centres undefined)	gsp antag 7.9µM, gsp ag inconclusive
COc1ccc(OCCNC(=O)C(Cc2c[nH]c3ccccc23)NC(C)=O)cc1 (centres undefined)	gsp ag 10µM
CCc1ccccc1Nc1sc(C(=O)c2ccccc2)c(N)c1S(=O)(=O)c1ccccc1	none (no result: gsp antag, gsp ag)
Cn1nc(C(F)(F)F)c2cc(C(=O)Nc3ccc(F)c(Cl)c3)sc21	RXFP1 antagonist -75.9, gsp antag inconclusive
CC1=NN(c2ccccc2)C(=O)/C1=C/N(C)C	none
CCC(=O)N1N=C(c2ccc(NS(=O)(=O)c3ccccc3)cc2)CC1c1ccco1 (centres undefined)	gsp antag 31.6µM (no result: RXFP1 agonist)
OCCN(CC(O)COc1ccccc1)CC(O)Cn1ccc2ccccc21 (centres undefined)	none
CCN(Cc1ccc2c(c1)OCO2)C(=O)CSc1nc(C)nc2sc(C)c(C)c12	gsp antag 40µM
CC(=O)Oc1ccc(/C=C2/C(=O)N(c3ccccc3)N=C2C)cc1	none
O=C(Nc1ccc2nc(SCC(=O)N3CCOCC3)sc2c1)c1cccc(Cl)c1	RXFP1 antagonist -82 (no result: gsp antag, gsp ag)
Cc1ccc(-n2ncc(C(=O)NCCN3CCC(Cc4ccccc4)CC3)c2C2CCN(C(=O)OC(C)(C)C)CC2)cc1	RXFP1 antagonist -69 (no result: gsp antag, gsp ag)
COc1cccc(C2CC(=O)N(c3ccc(F)cc3)C3=C2C(=O)OC3)c1OC (centres undefined)	none (no result: gsp antag, gsp ag)
O=C(Nc1nc(-c2ccccc2)cs1)c1cccc([N+](=O)[O-])c1	gsp antag 50µM
COc1ccccc1NC(=O)CSc1nc(O)cc(=O)n1-c1ccccc1OC	none
CCN=c1scc(-c2cccs2)n1/N=C/c1cc(OC)ccc1O	gsp antag inconclusive
CC(=O)c1cc(Cl)ccc1OCc1cccc(S(=O)(=O)N2CCOCC2)c1	gsp antag 35µM
N#C/C(=C\c1ccc(O)c([N+](=O)[O-])c1)c1nc2ccccc2s1	gsp antag 35.5µM
Cc1ccc(NC(=S)NCC2CCN(C(C)c3ccccc3)C2)cc1 (centres undefined)	none
Cc1ccc(C)c(N2CCN(S(=O)(=O)c3ccc(C(=O)N(C)C)s3)CC2)c1	none (no result: RXFP1 antagonist, gsp antag, gsp ag)
O=[N+]([O-])c1cccc(S(=O)(=O)Nc2ccc(-c3ccc(N4CCCC4)nn3)cc2)c1	RXFP1 antagonist -71.0
COCCCNC(=O)CSc1nc2cc3c(cc2c(=O)n1CCCCCC(=O)NCc1ccc2c(c1)OCO2)OCO3	none (no result: gsp antag, gsp ag)
COc1ccc(/C=C2\SC(=S)N(NS(=O)(=O)c3ccccc3)C2=O)c(OC)c1	RXFP1 antagonist -68, gsp antag inconclusive
CCOc1ccc(CNC(=O)c2oc3c(c2C)-c2nn(Cc4cccc(Cl)c4)cc2CC3)cc1	RXFP1 antagonist -78.3 (no result: gsp antag, gsp ag)
CCCOc1ccc(CNC(=O)CCCN2C(=O)CSc3c2c(C)nn3-c2ccccc2)cc1	none (no result: RXFP1 antagonist, gsp antag, gsp ag)
COC(=O)c1cc2c(=O)c3ccccc3oc2nc1/C=C/N(C)C	gsp antag 35.5µM
CCCNC(=O)COC(=O)c1cc2c(=O)n3ccccc3nc2s1	RXFP1 agonist inconclusive, gsp ag 11µM
O=C(Nc1ccc([N+](=O)[O-])cc1)Nc1ccc(OC(F)F)c(Cl)c1	RXFP1 antagonist inconclusive, gsp antag 39.8µM
Cc1ccc(N(C(=O)c2snc(C(N)=O)c2N)C(C(=O)NCC2CCCO2)c2ccc(C)o2)c(C)c1 (centres undefined)	RXFP1 antagonist -63.4
COc1ccc(CC(=O)Nc2cccc(-c3nnc(-c4ccc(C)cc4)o3)c2)cc1OC	gsp antag inconclusive
Cc1cc(C)cc(N(CC(=O)NCc2ccco2)C(=O)c2snc(C(N)=O)c2N)c1	RXFP1 antagonist -60.2
